Measurements from PubChem BioAssay (NCI).
This is part of a sample that, as a whole, favours compounds with a hit. Of some 83,000 tested, about 20% had one in any assay.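 In brief: 96-well plates, 48 h treatment, single concentration, percent growth endpoint.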 The source made the active and inactive calls. Rule for the calls: active = growth percent below 10; inactive = the rest.

Tests used:
Experiment in all cases: NCI-60 one-dose screen, 48 h (100 = growth as untreated, 0 = no growth, -100 = all killed)
Details in all cases: 10 µM unless noted
HCT-15 colon = tested on: HCT-15 colon
HT29 colon = tested on: HT29 colon
SNB-75 CNS = tested on: SNB-75 CNS
SNB-19 CNS = tested on: SNB-19 CNS
U251 CNS = tested on: U251 CNS
PC-3 prostate = tested on: PC-3 prostate
UACC-62 melanoma = tested on: UACC-62 melanoma
LOX IMVI melanoma = tested on: LOX IMVI melanoma
SK-MEL-28 melanoma = tested on: SK-MEL-28 melanoma
SK-MEL-2 melanoma = tested on: SK-MEL-2 melanoma
EKVX NSCLC = tested on: EKVX NSCLC
SN12C renal = tested on: SN12C renal
UO-31 renal = tested on: UO-31 renal
TK-10 renal = tested on: TK-10 renal
ACHN renal = tested on: ACHN renal
CAKI-1 renal = tested on: CAKI-1 renal
A498 renal = tested on: A498 renal
CCRF-CEM leukemia = tested on: CCRF-CEM leukemia
MOLT-4 leukemia = tested on: MOLT-4 leukemia

Measured: growth

CCCSc1ccc2nc(NC(=O)OC)[nH]c2c1
active: HT29 colon 2.84% | SK-MEL-2 melanoma 7.33% | A498 renal -5.4%
inactive: HCT-15 colon 18.1% | SNB-75 CNS 22.4% | SNB-19 CNS 29.9% | U251 CNS 14.1% | PC-3 prostate 20.7% | UACC-62 melanoma 27.6% | LOX IMVI melanoma 50.1% | SK-MEL-28 melanoma 53.7% | EKVX NSCLC 58.2% | SN12C renal 41.5% | UO-31 renal 45.5% | TK-10 renal 39.7% | ACHN renal 48.6% | CAKI-1 renal 55% | CCRF-CEM leukemia 10.6% | MOLT-4 leukemia 23.6%

CC[C@@H](C(=O)[C@@H](C)[C@@H](O)[C@H](C)[C@@H]1O[C@@H]([C@@H](CC)C(=O)O)CC[C@@H]1C)[C@H]1OC2(C=C[C@@H](O)[C@]3(CC[C@@](C)([C@H]4CC[C@](O)(CC)[C@H](C)O4)O3)O2)[C@H](C)C[C@@H]1C (some centres not stated)
inactive: HCT-15 colon 19.8% | HT29 colon 13.5% | PC-3 prostate 31.2% | EKVX NSCLC 34.3% | SN12C renal 16.1% | UO-31 renal 20.4% | TK-10 renal 29.7% | ACHN renal 33.4% | CAKI-1 renal 18.2%
active: SNB-75 CNS -28.8% | SNB-19 CNS -33.7% | U251 CNS 0.353% | UACC-62 melanoma -96.2% | LOX IMVI melanoma 8.3% | SK-MEL-28 melanoma -89.8% | SK-MEL-2 melanoma -55.1% | A498 renal -79.2% | CCRF-CEM leukemia 0.899%

COc1cc(/C=C/c2cc(/C=C/c3ccc(O)c(OC)c3)n(-c3c(Cl)cccc3Cl)c(=O)n2)ccc1O
inactive: HCT-15 colon 10.3% | SNB-75 CNS 49.4% | SNB-19 CNS 34.1% | PC-3 prostate 34.9% | UACC-62 melanoma 38.2% | SK-MEL-28 melanoma 17.6% | SK-MEL-2 melanoma 82.9% | EKVX NSCLC 41.4% | SN12C renal 27.8% | UO-31 renal 25.2% | TK-10 renal 86% | ACHN renal 37.8% | CAKI-1 renal 63.2% | A498 renal 78.5% | CCRF-CEM leukemia 10.4%
active: HT29 colon -30.4% | U251 CNS 8.54% | LOX IMVI melanoma 2.83% | MOLT-4 leukemia 9.71%

CCOc1cc2ncc(C#N)c(Nc3ccc(F)c(Cl)c3)c2cc1NC(=O)CC1CCSS1 (configuration not stated)
active: HCT-15 colon -71.1% | HT29 colon -72.5% | SNB-75 CNS -72% | SNB-19 CNS -34.5% | U251 CNS -58.9% | PC-3 prostate -72.6% | UACC-62 melanoma -66% | LOX IMVI melanoma -81.2% | SK-MEL-28 melanoma -79.1% | SK-MEL-2 melanoma -49.2% | EKVX NSCLC -55% | SN12C renal -55.9% | UO-31 renal -92.4% | TK-10 renal -74.2% | ACHN renal -90.7% | CAKI-1 renal -73.4% | A498 renal -53.7% | CCRF-CEM leukemia -20.2% | MOLT-4 leukemia -47%

CN1CCN(CCCOc2cccc3nc(Nc4cc(Cl)cc(Cl)c4)ccc23)CC1
active: HCT-15 colon -73.6% | HT29 colon -80.1% | SNB-19 CNS 7.72% | U251 CNS -1.53% | PC-3 prostate 3.25% | UACC-62 melanoma -57.7% | LOX IMVI melanoma -92.9% | SK-MEL-28 melanoma -51.2% | UO-31 renal -15.8% | ACHN renal -5.36% | CCRF-CEM leukemia -40.7% | MOLT-4 leukemia -47.7%
inactive: SNB-75 CNS 36.4% | SK-MEL-2 melanoma 86.9% | EKVX NSCLC 26.6% | SN12C renal 36.1% | TK-10 renal 71.9% | CAKI-1 renal 30.7% | A498 renal 23.8%

Oc1ccccc1-c1nnc(CNc2ccc(Cl)cc2)o1
active: UACC-62 melanoma 8.19% | LOX IMVI melanoma 7.71%
inactive: HCT-15 colon 20.7% | HT29 colon 39.7% | SNB-75 CNS 50.3% | SNB-19 CNS 41.9% | U251 CNS 16% | PC-3 prostate 34.5% | SK-MEL-28 melanoma 32.2% | SK-MEL-2 melanoma 30.1% | EKVX NSCLC 38.9% | SN12C renal 40.6% | UO-31 renal 19% | TK-10 renal 44.7% | ACHN renal 12.7% | CAKI-1 renal 17% | A498 renal 77.9% | CCRF-CEM leukemia 11.8% | MOLT-4 leukemia 15.5%

O=C1OC(c2ccccc2)C(O)=C1c1ccccc1 (configuration not stated)
inactive: HCT-15 colon 108% | HT29 colon 111% | SNB-75 CNS 102% | SNB-19 CNS 105% | U251 CNS 100% | PC-3 prostate 99.1% | UACC-62 melanoma 104% | LOX IMVI melanoma 113% | SK-MEL-28 melanoma 120% | SK-MEL-2 melanoma 117% | EKVX NSCLC 104% | SN12C renal 98.9% | UO-31 renal 79.7% | TK-10 renal 110% | ACHN renal 103% | CAKI-1 renal 95% | A498 renal 100% | CCRF-CEM leukemia 89.7% | MOLT-4 leukemia 90.1%

CCN=C1C=CC(=C(c2ccc(N)cc2)c2ccc(N(CC)CC)c(C)c2)C=C1
inactive: SNB-19 CNS 11.5% | EKVX NSCLC 10.6% | TK-10 renal 15.4% | CAKI-1 renal 14.1%
active: HCT-15 colon 7.26% | HT29 colon 5.82% | SNB-75 CNS -28.4% | U251 CNS -19% | PC-3 prostate -5.29% | UACC-62 melanoma -36.6% | LOX IMVI melanoma -56.2% | SK-MEL-28 melanoma -19.1% | SK-MEL-2 melanoma -15.3% | SN12C renal -14% | UO-31 renal 3.22% | ACHN renal -2.24% | A498 renal -26.5% | CCRF-CEM leukemia -19.5% | MOLT-4 leukemia -4.13%

COc1cc2c(cc1-c1c(C)noc1C)ncc1nc(C3CCCCC3)n([C@H](C)COC(F)F)c12
inactive: HCT-15 colon 15.1% | HT29 colon 19.3% | SNB-75 CNS 41% | SNB-19 CNS 45.4% | U251 CNS 45.7% | PC-3 prostate 35% | UACC-62 melanoma 22.8% | LOX IMVI melanoma 11% | SK-MEL-28 melanoma 49.9% | SK-MEL-2 melanoma 69% | EKVX NSCLC 44.3% | SN12C renal 58.4% | UO-31 renal 13.6% | TK-10 renal 33.2% | ACHN renal 33.1% | CAKI-1 renal 29.2% | CCRF-CEM leukemia 44.9% | MOLT-4 leukemia 47.6%
active: A498 renal -13.1%

Nc1nc2ncc(CCNc3ccc(C(=O)O)cc3)nc2c(=O)[nH]1
inactive: HCT-15 colon 102% | HT29 colon 97.5% | SNB-75 CNS 110% | SNB-19 CNS 111% | U251 CNS 109% | PC-3 prostate 92.4% | UACC-62 melanoma 111% | LOX IMVI melanoma 102% | SK-MEL-28 melanoma 118% | SK-MEL-2 melanoma 96.3% | EKVX NSCLC 120% | SN12C renal 106% | UO-31 renal 86.6% | TK-10 renal 103% | ACHN renal 110% | CAKI-1 renal 98.3% | A498 renal 120% | CCRF-CEM leukemia 87.9% | MOLT-4 leukemia 75.5%

O=C(O)COc1ccc(Cl)cc1C1CCCCC1
inactive: HCT-15 colon 106% | HT29 colon 104% | SNB-75 CNS 88.1% | SNB-19 CNS 99.9% | U251 CNS 102% | PC-3 prostate 102% | UACC-62 melanoma 95.6% | LOX IMVI melanoma 106% | SK-MEL-28 melanoma 108% | SK-MEL-2 melanoma 103% | EKVX NSCLC 117% | SN12C renal 98.5% | UO-31 renal 87.6% | TK-10 renal 101% | ACHN renal 107% | CAKI-1 renal 99.4% | A498 renal 90.2% | CCRF-CEM leukemia 92.1% | MOLT-4 leukemia 87.9%

C#CC(F)(F)[C@]1(O)CC[C@H]2[C@@H]3CCC4=CC(=O)CCC4=C3[C@@H](c3ccc(C(C)=O)cc3)C[C@@]21C
active: HT29 colon 1.5% | EKVX NSCLC -60.6% | UO-31 renal -75% | CAKI-1 renal -31.9% | CCRF-CEM leukemia -55.5%
inactive: HCT-15 colon 89.6% | SNB-75 CNS 73.7% | SNB-19 CNS 95.6% | U251 CNS 75.5% | PC-3 prostate 37% | UACC-62 melanoma 80.2% | LOX IMVI melanoma 48.9% | SK-MEL-28 melanoma 107% | SK-MEL-2 melanoma 99.4% | SN12C renal 89.3% | TK-10 renal 114% | ACHN renal 87.8% | A498 renal 79% | MOLT-4 leukemia 35.6%

CCOC(=O)C(C)(C#N)C1C=CCCC1 (configuration not stated)
inactive: HCT-15 colon 91.3% | HT29 colon 94.7% | SNB-75 CNS 78.3% | SNB-19 CNS 87.9% | U251 CNS 106% | PC-3 prostate 94.2% | UACC-62 melanoma 97.7% | LOX IMVI melanoma 96.1% | SK-MEL-28 melanoma 96.2% | SK-MEL-2 melanoma 96.5% | EKVX NSCLC 96.7% | SN12C renal 95% | UO-31 renal 84% | TK-10 renal 83.2% | ACHN renal 92.3% | CAKI-1 renal 75.1% | A498 renal 63.2% | CCRF-CEM leukemia 84.6% | MOLT-4 leukemia 98%

COc1cc2c(cc1-c1c(C)noc1C)ncc1nc(C3CCOCC3)n([C@H](C)COC(F)F)c12
inactive: HCT-15 colon 22.8% | HT29 colon 24.5% | SNB-75 CNS 29.9% | SNB-19 CNS 47.6% | U251 CNS 51.8% | PC-3 prostate 34.3% | UACC-62 melanoma 17.8% | LOX IMVI melanoma 12.6% | SK-MEL-28 melanoma 55.8% | SK-MEL-2 melanoma 67% | EKVX NSCLC 50.4% | SN12C renal 57% | UO-31 renal 15.7% | TK-10 renal 25.3% | ACHN renal 34.6% | CAKI-1 renal 26.7% | CCRF-CEM leukemia 48.3%
active: A498 renal -13.5%

CC1=C/C(=C(\c2ccc(N(C)C)cc2)c2ccc([N+](C)(C)C)cc2)C=CC1=[N+](C)C
inactive: HCT-15 colon 95.7% | HT29 colon 36.5% | SNB-75 CNS 80.5% | SNB-19 CNS 77% | U251 CNS 25.7% | PC-3 prostate 72.9% | UACC-62 melanoma 97.6% | LOX IMVI melanoma 69.1% | SK-MEL-28 melanoma 72.3% | SK-MEL-2 melanoma 110% | EKVX NSCLC 54.8% | SN12C renal 50.9% | UO-31 renal 96.1% | TK-10 renal 90% | ACHN renal 78.1% | CAKI-1 renal 99.2% | A498 renal 81.9% | CCRF-CEM leukemia 85.8% | MOLT-4 leukemia 106%

O=C(CCl)Oc1ccc(-c2ccccc2)c(Br)c1
inactive: HCT-15 colon 110% | HT29 colon 109% | SNB-75 CNS 95.6% | SNB-19 CNS 107% | U251 CNS 102% | PC-3 prostate 97.2% | UACC-62 melanoma 99.6% | LOX IMVI melanoma 97% | SK-MEL-28 melanoma 107% | SK-MEL-2 melanoma 104% | EKVX NSCLC 115% | SN12C renal 109% | UO-31 renal 92.8% | TK-10 renal 105% | ACHN renal 108% | CAKI-1 renal 98.5% | A498 renal 95% | CCRF-CEM leukemia 118% | MOLT-4 leukemia 105%
